Experimental data taken from the supplement of paper PMC6555819.

Key:
Experiment in all cases: PBM binding z-score (relative to random genomic background probes); higher = stronger binding; sequences stand for … in GC…GCGATTGACAGCGTAGAATGAAGG
[1] = tested on: FXR:RXRa (NR concentration 270 nM, RXRa partner concentration 90 nM)
In short: (§1)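 Random background probes are the reference for binding z-scores. These scores derive from regression-normalized fluorescence on custom Agilent 4×180K protein-binding microarrays incubated 1 h with ligand-free nuclear receptor dimers. Binding was detected with antibodies against each partner (one per run).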

[2] = tested on: LXRa:RXRa (NR concentration 270 nM, RXRa partner concentration 90 nM)
In short: as §1

[3] = tested on: LXRa homodimer (NR concentration 270 nM)
In short: as §1

[4] = tested on: LXRb:RXRa (NR concentration 270 nM, RXRa partner concentration 90 nM)
In short: as §1

[5] = tested on: LXRb homodimer (NR concentration 270 nM)
In short: as §1

[6] = tested on: PPARa:RXRa (NR concentration 270 nM, RXRa partner concentration 90 nM)
In short: as §1

[7] = tested on: PPARg:RXRa (NR concentration 180 nM, RXRa partner concentration 90 nM)
In short: as §1

[8] = tested on: PPARg:RXRa 270nM:90nM, anti-RXR (NR concentration 270 nM, RXRa partner concentration 90 nM)
In short: as §1

[9] = tested on: PPARg:RXRa 30nM:10nM, anti-RXR (NR concentration 30 nM, RXRa partner concentration 10 nM)
In short: as §1

[10] = tested on: PPARg:RXRa 90nM:30nM, anti-RXR (NR concentration 90 nM, RXRa partner concentration 30 nM)
In short: as §1

[11] = tested on: PPARg:RXRa DBDmut IVT, anti-RXR (DBD mutation: RXRa K156A/R161A, NR concentration 270 nM, RXRa partner concentration 90 nM)
In short: as §1

[12] = tested on: PPARg:RXRa IVT, anti-PPARg (NR concentration 270 nM, RXRa partner concentration 90 nM)
In short: as §1

[13] = tested on: PPARg DBDmut:RXRa IVT, anti-PPARg (DBD mutation: PPARg1 K132A/R137A, NR concentration 270 nM, RXRa partner concentration 90 nM)
In short: as §1

[14] = tested on: PPARg DBDmut IVT, anti-PPARg (DBD mutation: PPARg1 K132A/R137A, NR concentration 270 nM)
In short: as §1

[15] = tested on: PPARg homodimer (NR concentration 180 nM)
In short: as §1

[16] = tested on: PXR:RXRa (NR concentration 270 nM, RXRa partner concentration 90 nM)
In short: as §1

[17] = tested on: PXR homodimer (NR concentration 270 nM)
In short: as §1

[18] = tested on: RARa:RXR (NR concentration 270 nM, RXRa partner concentration 90 nM)
In short: as §1

[19] = tested on: RARa homodimer (NR concentration 270 nM)
In short: as §1

[20] = tested on: RARb:RXRa (NR concentration 270 nM, RXRa partner concentration 90 nM)
In short: as §1

Sequence | PBM binding z-score [1] | PBM binding z-score [2] | PBM binding z-score [3] | PBM binding z-score [4] | PBM binding z-score [5] | PBM binding z-score [6] | PBM binding z-score [7] | PBM binding z-score [8] | PBM binding z-score [9] | PBM binding z-score [10] | PBM binding z-score [11] | PBM binding z-score [12] | PBM binding z-score [13] | PBM binding z-score [14] | PBM binding z-score [15] | PBM binding z-score [16] | PBM binding z-score [17] | PBM binding z-score [18] | PBM binding z-score [19] | PBM binding z-score [20]
GCGACTGGGGCAAAGCAGGTTACCCTAAGGTTGG | 0.366 | 0.0738 | -0.555 | 0.116 | -0.841 | 1.56 | 1.08 | 1.52 | -0.381 | 0.659 | 4.69 | 3.9 | -0.575 | -1.15 | 0.0575 | 0.0911 | -0.579 | 0.634 | -1.43 | 0.752
CGCACTAGGTCAAGGACAGTGAATCTCCGCACGC | 3.09 | 2.28 | 0.266 | 1.46 | 0.1 | 4.26 | 6.58 | 5.97 | 3.25 | 5.37 | 8.02 | 7.89 | 1.21 | 0.566 | 1.2 | 1.15 | 0.0235 | 1.92 | 0.00773 | 3.92
ATACCAAGGTGATCCTGAGGTCGTTGATACTAAC | 2.37 | 2.1 | 0.935 | 1.98 | 0.354 | 2.1 | 0.744 | 0.547 | 0.147 | 0.197 | 0.567 | 1.08 | 0.87 | 0.266 | 0.931 | 3.21 | 1.41 | 2.34 | 0.52 | 1.39
TTACCAAGGAGAAGGTCGTTGATCCCTCTGTAGA | 1.21 | 1.19 | -0.0479 | 0.995 | -0.829 | 1.18 | 0.529 | 2.23 | 1.24 | 1.77 | -0.339 | -0.0762 | -0.116 | 0.61 | 0.455 | 1.03 | -0.292 | 1.34 | -0.134 | 0.537
CATGCTAGGTCATGGTCAGCTAATCTACAGTATG | 3.66 | 3.18 | 0.549 | 1.79 | -0.0133 | 3.24 | 2.36 | 2.83 | 1 | 2.3 | 3.61 | 3.51 | 0.62 | 0.712 | 1.58 | 1.4 | -0.662 | 2.58 | 0.163 | 3.92
CAAACTAGGACACCGGAAGGTCAAAGTCCGCATG | 3.19 | 3.23 | 3.38 | 3.19 | 0.695 | 4.46 | 4.72 | 4.54 | 1.9 | 3.7 | 6.39 | 6.49 | 2.4 | 2.63 | 2.78 | 3.89 | 1.68 | 4.36 | 1.36 | 3.59
CTCGAAAGGTCGTACTCAGGTGAGTATACCAAAC | 5.55 | 4 | 0.513 | 3.59 | 0.9 | 4.59 | 2.86 | 3.85 | 1.33 | 2.46 | 1.03 | 1.95 | 0.751 | 1.1 | 2.32 | 3.69 | 0.0401 | 4.62 | 0.162 | 3.75
GCATATAGGTAGTACAAGGTGAAAGTCCGATTGT | 1.03 | 0.23 | -0.159 | 0.269 | -0.562 | 1.16 | 0.674 | 0.733 | 0.197 | 0.775 | 0.709 | 1.04 | 0.664 | 0.977 | -0.146 | 0.403 | 0.176 | 0.66 | 0.249 | 0.368
ATATCTAGGTTAAGGGTCATTCAGGTTGGTTCGC | 5.3 | 5.06 | 3.85 | 4.75 | 2.55 | 6.83 | 11.7 | 10.3 | 10.8 | 12.4 | 7.59 | 8.2 | 6.43 | 4.16 | 4.9 | 5.61 | 3.45 | 5.91 | 3.76 | 3.98
ATACCAAGGAGATCGTGAGGTCGTTGATACTAAC | 0.608 | 0.359 | 0.339 | 0.531 | -0.481 | 0.547 | 0.375 | -0.542 | -0.0699 | -0.394 | -0.488 | -0.258 | -0.211 | 0.112 | 0.128 | 1.65 | 1.21 | 0.973 | -0.464 | 0.331
ACAGACAGGTGAGTGAAGGTAACTCAACTGGACG | 0.515 | -0.0792 | -0.448 | -0.39 | -0.735 | -0.0249 | 0.821 | 0.143 | 0.0922 | -0.0513 | 0.567 | 0.507 | -0.777 | -0.0154 | -0.369 | -0.316 | -0.108 | 0.0758 | -0.165 | 0.486
CGCCCAAGGTCATAGGAGGTCAGTGAAGACAGAT | 7.29 | 7.31 | 4.78 | 6.09 | 0.731 | 5.8 | 5.24 | 5.41 | 2.05 | 4.11 | 2.88 | 4.26 | -0.0879 | -0.0436 | 3.59 | 6.51 | 3.76 | 5.06 | 1.63 | 5.45
TCTAGTTGGTCACCGAGGTCACACACGACGGGTA | 3.85 | 3.58 | 2.2 | 3.85 | 1.18 | 4.41 | 3.75 | 4 | 3.5 | 3.89 | 2.51 | 4.29 | 1.31 | 2.33 | 3.73 | 5.31 | 2.5 | 5.61 | 1.78 | 3.92
GCTTGTAGATCAAGGTTATGAAAGACTAAGCTAA | 0.138 | 0.572 | -0.505 | 0.452 | -0.591 | 1.3 | 0.656 | 0.989 | 0.21 | 0.553 | 1.21 | 0.962 | 0.000562 | 0.0061 | 0.45 | 0.681 | -0.0933 | 0.915 | -0.0399 | 0.632
TCTCGGAGGACACGAAGGTCATAGCTTTCCAGAG | 2.87 | 2.73 | 1.72 | 2.61 | -0.514 | 3.18 | 1.09 | 2.57 | 2.55 | 2.54 | 1.58 | 1.77 | -0.131 | -1.04 | 1.95 | 3.8 | 3.5 | 3.59 | 0.346 | 3.62
